Reference: PubChem BioAssay (NCATS)
Records with an inconclusive call do not appear. A structure can be active in one record and inactive in another. Activity calls are given as the source filed them. Unless noted, calls come from the whole dose curve; as a rule, active = well fitted curve in the direction sought with a large enough effect; inconclusive = small, poorly fitted or top-dose-only effect, or another doubt; inactive = no such curve, though single readings can be large; an effect the other way counts as inactive or inconclusive.

Experiments:
[1] = biological target: Thioredoxin reductase 1, cytoplasmic (Rattus norvegicus) (UniProt O89049); test: qHTS Assay for Inhibitors of Mammalian Selenoprotein Thioredoxin Reductase 1 (TrxR1) (AID 488773); details: Potency: inhibition;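 note: drop in NADPH fluorescence over an 8 min run after selenite addition; series mostly up to about 57 µM; % is set by controls: 0 for no effect and ±100 for the full control effect; nearly all actives have a fitted effect of over 40% in size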
Method in brief: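 Inhibition is scored from the loss of NADPH fluorescence between first and last reads of an 8-min kinetic run. Selenite (400 uM) was the substrate, added after 15 min compound preincubation at room temperature.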

[2] = biological target: Flap endonuclease 1 (Homo sapiens) (UniProt P39748); test: qHTS Validation Assay for the Inhibitors of Human Flap endonuclease 1 (FEN1) (AID 488816); note: % is set by controls: 0 for no effect and ±100 for the full control effect
Flap endonuclease 1 (Homo sapiens), sequence (P39748 whole entry, looked up): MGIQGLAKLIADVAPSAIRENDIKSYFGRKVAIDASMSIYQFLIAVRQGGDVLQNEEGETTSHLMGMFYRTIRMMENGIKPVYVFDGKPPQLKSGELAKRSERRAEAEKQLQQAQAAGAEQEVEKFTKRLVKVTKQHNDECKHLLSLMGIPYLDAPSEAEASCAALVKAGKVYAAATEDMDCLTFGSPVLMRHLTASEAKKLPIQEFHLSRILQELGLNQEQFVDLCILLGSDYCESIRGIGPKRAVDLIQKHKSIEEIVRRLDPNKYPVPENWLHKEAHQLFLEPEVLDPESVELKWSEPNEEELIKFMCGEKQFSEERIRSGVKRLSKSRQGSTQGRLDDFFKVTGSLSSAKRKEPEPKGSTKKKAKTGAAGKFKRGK
Method in brief: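 qHTS format: compounds and 10 nM FEN1 incubated 15 min at room temperature before adding 50 nM substrate. Cleavage followed by reads at 0 and 15 min; normalized data fitted to a four-parameter Hill curve.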

[3] = biological target: M-phase phosphoprotein 8 (Homo sapiens) (UniProt Q99549); test: qHTS Validation Assay for Inhibitors for MPP8 Chromodomain Interactions with Methylated Histone Tails (AID 488949); note: nearly all actives have a fitted effect of over 55% in size; note: potency is the fitted concentration of half-maximal effect
Method in brief: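 50 nM MPP8 + 50 nM b-H3K9me3 peptide, PBS pH 7.4/0.01% Tween-20, 30 min RT; + cpd 30 min RT; + AlphaScreen donor/Ni-chelate acceptor beads 10 ug/mL final, 30 min dark; luminescence read.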

[4] = biological target: Chromobox protein homolog 1 (Homo sapiens) (UniProt P83916); test: qHTS Validation Assay for Inhibitors of HP1-beta Chromodomain Interactions with Methylated Histone Tails (AID 488953); note: nearly all actives have a fitted effect of over 50% in size; note: potency is the fitted concentration of half-maximal effect
Method in brief: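 Disruption of preformed HP1-beta:H3K9me3 peptide complexes (both 50 nM, PBS pH 7.4 with 0.01% Tween-20) is measured by AlphaScreen after 30 min compound exposure at room temperature, using streptavidin donor and nickel chelate acceptor beads at 10 ug/mL final.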

[5] = biological target: Methanococcus maripaludis chaperonin (MmCpn) (UniProt Q6LX38); test: High-Throughput Screening for Modulators of Cytosolic Chaperonin Activity: MmCpn Primary Screen (AID 488978);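 note: 50 nM MmCpn enzyme hydrolysing 30 µM ATP at 37 °C; 0% is about no effect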
Methanococcus maripaludis chaperonin (MmCpn), sequence (Q6LX38 1-543): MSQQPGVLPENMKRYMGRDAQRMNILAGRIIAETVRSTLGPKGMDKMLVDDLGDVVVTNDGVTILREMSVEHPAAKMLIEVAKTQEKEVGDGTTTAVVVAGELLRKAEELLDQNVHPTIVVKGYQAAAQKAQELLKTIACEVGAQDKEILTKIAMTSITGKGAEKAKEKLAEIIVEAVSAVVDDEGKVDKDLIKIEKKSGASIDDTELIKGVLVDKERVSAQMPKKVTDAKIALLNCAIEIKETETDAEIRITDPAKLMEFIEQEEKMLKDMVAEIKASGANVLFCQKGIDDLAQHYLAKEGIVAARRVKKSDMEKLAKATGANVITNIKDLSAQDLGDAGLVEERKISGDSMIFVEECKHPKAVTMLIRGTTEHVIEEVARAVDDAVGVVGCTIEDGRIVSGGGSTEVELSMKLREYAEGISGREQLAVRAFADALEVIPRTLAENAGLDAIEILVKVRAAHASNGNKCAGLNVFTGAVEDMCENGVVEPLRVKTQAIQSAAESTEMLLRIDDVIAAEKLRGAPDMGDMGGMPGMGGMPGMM
Method in brief: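 Steps: chaperonin 50 nM final; add compound, 5 min RT; start with ATP, 30 uM final; hold 10 min at 37C; add ADP Transcreener HTRF reagent, 5 min; read ex 320, em 590 and 665 nm.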

[6] = biological target: Transient receptor potential cation channel subfamily V member 1 (Homo sapiens) (UniProt Q8NER1); test: HTS Assay for Compounds that Act as Enhancers of the Vanilloid Receptor 1 (AID 488979); note: 0% is about no effect
Transient receptor potential cation channel subfamily V member 1 (Homo sapiens), sequence (Q8NER1 whole entry, looked up): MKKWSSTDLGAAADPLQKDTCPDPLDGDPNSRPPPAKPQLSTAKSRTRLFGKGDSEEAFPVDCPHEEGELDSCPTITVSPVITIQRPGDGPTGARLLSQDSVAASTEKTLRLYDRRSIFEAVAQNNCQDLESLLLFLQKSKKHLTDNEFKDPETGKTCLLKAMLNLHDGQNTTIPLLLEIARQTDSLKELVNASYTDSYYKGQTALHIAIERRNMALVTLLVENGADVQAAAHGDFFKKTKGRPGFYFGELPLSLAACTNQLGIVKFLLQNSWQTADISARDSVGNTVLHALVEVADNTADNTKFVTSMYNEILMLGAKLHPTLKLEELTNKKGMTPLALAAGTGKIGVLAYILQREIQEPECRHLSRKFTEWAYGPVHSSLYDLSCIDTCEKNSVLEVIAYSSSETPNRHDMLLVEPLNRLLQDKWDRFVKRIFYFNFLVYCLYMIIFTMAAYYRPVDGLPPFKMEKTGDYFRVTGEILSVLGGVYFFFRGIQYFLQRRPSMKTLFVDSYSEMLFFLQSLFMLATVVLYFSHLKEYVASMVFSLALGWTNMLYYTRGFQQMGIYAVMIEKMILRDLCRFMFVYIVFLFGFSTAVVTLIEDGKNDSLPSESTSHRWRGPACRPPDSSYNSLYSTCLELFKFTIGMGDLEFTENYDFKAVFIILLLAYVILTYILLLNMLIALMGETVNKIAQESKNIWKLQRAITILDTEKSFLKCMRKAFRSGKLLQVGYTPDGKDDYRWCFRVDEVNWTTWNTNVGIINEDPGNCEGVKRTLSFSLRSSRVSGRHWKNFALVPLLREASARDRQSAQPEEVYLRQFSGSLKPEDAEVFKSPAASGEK
Method in brief: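 Calcium influx kinetics via Fluo-8 (480/520 nm) in TRPV1-expressing cells, 2000/well cultured overnight at 35.5C. Compound-alone read 3 min (agonist phase), followed by EC20 capsaicin challenge for 2 min (enhancer phase).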

[7] = biological target: D(1A) dopamine receptor (Homo sapiens) (UniProt P21728); test: HTS Assay for Allosteric Agonists of the Human D1 Dopamine Receptor: Primary Screen for Agonists (AID 488981); note: potency is the fitted concentration of half-maximal effect; for activation: 0% is about no effect
D(1A) dopamine receptor (Homo sapiens), sequence (P21728 whole entry, looked up): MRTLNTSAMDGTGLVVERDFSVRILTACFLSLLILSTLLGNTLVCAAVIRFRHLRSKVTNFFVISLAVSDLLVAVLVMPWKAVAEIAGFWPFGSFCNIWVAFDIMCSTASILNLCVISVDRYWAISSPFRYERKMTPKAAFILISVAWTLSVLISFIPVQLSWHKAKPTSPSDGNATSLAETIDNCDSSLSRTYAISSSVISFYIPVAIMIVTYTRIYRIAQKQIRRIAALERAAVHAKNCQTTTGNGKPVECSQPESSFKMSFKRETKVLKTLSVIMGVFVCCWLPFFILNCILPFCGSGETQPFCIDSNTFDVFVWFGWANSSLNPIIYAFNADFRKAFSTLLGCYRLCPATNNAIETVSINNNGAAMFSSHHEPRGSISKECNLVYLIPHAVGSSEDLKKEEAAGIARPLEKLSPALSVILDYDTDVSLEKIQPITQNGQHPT
Method in brief: (§1)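 Calcium flux in an inducible, force-coupled HEK293 Trex D1 line (overnight at 30 C): agonist mode is the 180 s kinetic read after compound; potentiator mode is the following 180 s read after dopamine at EC20.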

[8] = biological target: D(1A) dopamine receptor (Homo sapiens) (UniProt P21728); test: HTS Assay for Allosteric Agonists of the Human D1 Dopamine Receptor: Primary Screen for Potentiators (AID 488982); note: 0% is about no effect
Method in brief: as §1

[9] = biological target: D(1A) dopamine receptor (Homo sapiens) (UniProt P21728); test: HTS Assay for Allosteric Agonists of the Human D1 Dopamine Receptor: Primary Screen for Antagonists (AID 488983);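 note: calcium flux response to an EC80 dopamine challenge measured with no-wash dye; % is set by controls: 0 for no effect and ±100 for the full control effect; nearly all actives have a fitted effect of over 65% in size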
Method in brief: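 Kinetic fluorescence at 1 cycle/sec tracked intracellular calcium in force-coupled, tetracycline-inducible HEK293 T-REx D1 cells. Loss of response to an EC80 dopamine dose, given 180 s after compound, marked antagonists.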

[10] = Validation screen for small molecules that induce genotoxicity in human embryonic kidney (HEK293T) cells expressing luciferase-tagged ELG1 (AID 493106); note: 0% is about no effect
Method in brief: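 Cells were dispensed at 2,000 per well, then 23 nL compound or DMSO was pinned in. After 16 hr at 37 °C and 5% CO2, ONE-Glo reagent was added. Luciferase activity was measured following 30 min at room temperature.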

[11] = biological target: ATPase family AAA domain-containing protein 5 (Homo sapiens) (UniProt Q96QE3); test: Validation screen for small molecules that inhibit ELG1-dependent DNA repair in human embryonic kidney (HEK293T) cells expressing luciferase-tagged ELG1 (AID 493107);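 note: cells co-treated with the DNA-damaging agent 5-fluorouridine alongside compound; series mostly up to about 46 µM; % is set by controls: 0 for no effect and ±100 for the full control effect; inhibitors lower the ELG1-luciferase luminescence signal; nearly all actives have a fitted effect of over 70% in size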
ATPase family AAA domain-containing protein 5 (Homo sapiens), sequence (Q96QE3 whole entry, looked up, the tested form may be a part): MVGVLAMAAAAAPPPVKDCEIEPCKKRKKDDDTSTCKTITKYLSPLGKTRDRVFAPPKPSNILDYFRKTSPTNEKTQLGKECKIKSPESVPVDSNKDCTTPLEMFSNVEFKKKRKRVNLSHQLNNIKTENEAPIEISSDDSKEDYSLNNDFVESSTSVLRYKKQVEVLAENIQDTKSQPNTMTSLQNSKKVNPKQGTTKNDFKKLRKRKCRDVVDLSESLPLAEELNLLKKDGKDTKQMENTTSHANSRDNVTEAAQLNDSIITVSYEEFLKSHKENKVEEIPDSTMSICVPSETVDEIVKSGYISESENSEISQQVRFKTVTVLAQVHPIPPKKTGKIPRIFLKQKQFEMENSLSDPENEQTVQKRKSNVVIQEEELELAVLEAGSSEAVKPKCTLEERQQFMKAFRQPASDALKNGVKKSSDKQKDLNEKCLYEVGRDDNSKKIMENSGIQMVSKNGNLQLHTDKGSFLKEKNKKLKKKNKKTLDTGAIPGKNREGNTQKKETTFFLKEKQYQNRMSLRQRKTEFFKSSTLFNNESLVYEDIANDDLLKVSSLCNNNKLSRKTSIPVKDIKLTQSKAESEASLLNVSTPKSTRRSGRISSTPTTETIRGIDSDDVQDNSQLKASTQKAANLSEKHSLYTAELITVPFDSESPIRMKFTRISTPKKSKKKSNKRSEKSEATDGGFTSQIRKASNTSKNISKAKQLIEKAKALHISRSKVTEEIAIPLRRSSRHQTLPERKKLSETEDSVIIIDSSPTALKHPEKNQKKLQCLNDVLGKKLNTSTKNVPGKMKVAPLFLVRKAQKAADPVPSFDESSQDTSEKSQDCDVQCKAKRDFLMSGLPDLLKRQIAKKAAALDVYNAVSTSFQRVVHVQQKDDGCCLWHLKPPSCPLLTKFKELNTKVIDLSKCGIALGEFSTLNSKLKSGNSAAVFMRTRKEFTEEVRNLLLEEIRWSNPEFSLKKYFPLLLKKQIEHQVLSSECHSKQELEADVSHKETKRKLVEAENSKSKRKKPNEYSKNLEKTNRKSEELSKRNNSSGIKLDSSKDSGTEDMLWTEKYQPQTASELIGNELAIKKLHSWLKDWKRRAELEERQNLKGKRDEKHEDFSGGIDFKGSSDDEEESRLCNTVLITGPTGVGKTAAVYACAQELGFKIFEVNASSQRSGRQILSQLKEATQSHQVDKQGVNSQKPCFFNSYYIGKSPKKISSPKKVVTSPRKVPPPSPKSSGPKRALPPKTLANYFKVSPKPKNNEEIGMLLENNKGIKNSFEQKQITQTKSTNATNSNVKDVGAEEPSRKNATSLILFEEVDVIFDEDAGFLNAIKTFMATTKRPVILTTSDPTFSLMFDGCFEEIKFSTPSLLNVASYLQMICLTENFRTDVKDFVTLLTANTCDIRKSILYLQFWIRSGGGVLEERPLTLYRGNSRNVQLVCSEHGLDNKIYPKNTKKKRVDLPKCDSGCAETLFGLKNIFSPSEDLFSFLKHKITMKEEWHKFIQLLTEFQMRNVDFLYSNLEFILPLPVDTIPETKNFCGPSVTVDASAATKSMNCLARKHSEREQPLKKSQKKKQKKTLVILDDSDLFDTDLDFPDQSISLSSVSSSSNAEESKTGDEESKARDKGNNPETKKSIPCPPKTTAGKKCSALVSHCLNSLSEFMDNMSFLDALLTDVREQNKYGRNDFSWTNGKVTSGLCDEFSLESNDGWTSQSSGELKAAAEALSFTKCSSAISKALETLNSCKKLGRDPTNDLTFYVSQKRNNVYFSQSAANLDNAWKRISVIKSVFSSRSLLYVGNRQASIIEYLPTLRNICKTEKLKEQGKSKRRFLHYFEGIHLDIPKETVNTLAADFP
Method in brief: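 Cells are dispensed in 1536-well format, then 5-fluorouridine and compound are pinned in. After a 16 hr incubation at 37 °C and 5% CO2, ONE-Glo is added and luciferase measured on a CCD imager.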

[12] = biological target: Thyrotropin-releasing hormone receptor (Homo sapiens) (UniProt P34981); test: qHTS for Small Molecule Agonists and Allosteric Enhancers of Human TRH Receptor: Validation Screen for Agonists (AID 493127;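 active = calcium activation more than 3 SD above the typical response in the agonist read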;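 note: intracellular calcium rise by fluo-8 fluorescence before TRH EC20 addition; 0% is about no effect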); details: TRH receptor agonist cell assay; at 2 µM; stronger effect = higher value
Thyrotropin-releasing hormone receptor (Homo sapiens), sequence (P34981 whole entry, looked up): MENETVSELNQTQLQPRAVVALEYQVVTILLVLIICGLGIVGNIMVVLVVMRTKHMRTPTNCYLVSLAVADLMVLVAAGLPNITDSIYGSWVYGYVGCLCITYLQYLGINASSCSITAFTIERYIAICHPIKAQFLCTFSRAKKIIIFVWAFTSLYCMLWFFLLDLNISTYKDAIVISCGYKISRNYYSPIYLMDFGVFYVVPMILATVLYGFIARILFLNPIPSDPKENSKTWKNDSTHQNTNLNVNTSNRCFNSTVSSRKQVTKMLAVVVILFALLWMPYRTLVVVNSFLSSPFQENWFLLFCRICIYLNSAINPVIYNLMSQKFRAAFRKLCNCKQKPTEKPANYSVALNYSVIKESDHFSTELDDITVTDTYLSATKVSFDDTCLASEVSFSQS
Method in brief: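 Compounds are added by online pintool to dye-loaded TRHR cells while fluorescence is recorded every second. A rise in calcium signal during the agonist read marks activation; a later 10 nM TRH addition (EC20) serves the separate enhancer mode.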

[13] = Nrf2 qHTS screen for inhibitors: Validation (AID 493153; active = well fitted inhibition curve with a large enough effect in the main read-out, with a control signal flat, not every such curve was filed as active); details: Potency: luciferase luminescence; viability change: measured here: cytotoxicity max response
Method in brief: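 A549 ARE_Fluc, 5% FBS OPTI-MEM; cpd titration, 18-24 h, 37°C/5% CO2. Read 1: CellTiter-Fluor (Ex 405/Em 525), cytotox. Read 2: luciferase lum, Nrf2 activity.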

[14] = qHTS for Inhibitors of Cell Surface uPA Generation: Validation Assay (AID 493164);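 note: RAW 264.7 macrophage cells exposed to compound for 18 h; 0% is about no effect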
Method in brief: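 ATP-Lite luminescence read-out: ATP remains high when uPA activity-dependent LF translocation into the cytoplasm is blocked. RAW 264.7 cells, 18 h compound exposure at 37 C; 7-point titration, 2.45 nM to 38.3 uM final.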

[15] = Validation screen for small molecules that induce DNA re-replication in SW480 colon adenocarcinoma cells (AID 504364); note: 0% is about no effect
Method in brief: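 Image-based qHTS: compounds were incubated with SW480 cells for 48 hr, nuclei stained with Hoechst, and per-nucleus fluorescence intensity scanned to flag cells with excess DNA content.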

[16] = biological target: Peptidyl-prolyl cis-trans isomerase NIMA-interacting 1 (Homo sapiens) (UniProt Q13526); test: qHTS Validation Assay to Find Inhibitors of Pin1 (AID 504536; active = well fitted inhibition curve with a large enough effect in the polarisation, with a control signal flat, not every such curve was filed as active; the % refers to the polarisation;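 note: 0% = full Pin1 enzyme wells and -100% = no-enzyme wells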)
Peptidyl-prolyl cis-trans isomerase NIMA-interacting 1 (Homo sapiens), sequence (Q13526 whole entry, looked up): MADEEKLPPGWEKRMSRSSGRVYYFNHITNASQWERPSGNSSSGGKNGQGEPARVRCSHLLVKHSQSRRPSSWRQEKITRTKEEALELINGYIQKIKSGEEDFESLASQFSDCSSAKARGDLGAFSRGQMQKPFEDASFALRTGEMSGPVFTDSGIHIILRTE
Method in brief: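 Fluorescence polarization competition: compounds (titration) displace HiFluor-488-labeled Pin1-1b peptide from Pin1 (0.3 uM final) in pH 7.5 HEPES buffer with DTT, 10 min at room temperature; %Activity normalized to no-enzyme wells, curves fitted.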

[17] = biological target: Phosphoglycerate kinase, glycosomal (Trypanosoma brucei brucei) (UniProt P07378); test: qHTS Validation Assay to Find Inhibitors of Phosphoglycerate Kinase (AID 504547);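 note: control wells lack PGK and mark full inhibition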
Method in brief: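 Luminescence end-point (Kinase-Glo Plus, 10 min) after a 60 min room-temperature coupled reaction. GAPDH at 100nM final supplies 1,3-BPG to PGK. Buffer: 100mM TEA pH 7.6, 5mM MgCl2, 0.01% Tween-20. Wells lacking PGK served as controls.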

[18] = biological target: Thyrotropin receptor (Homo sapiens) (UniProt P16473); test: qHTS Assay for Antagonists of the Thyroid Stimulating Hormone Receptor (AID 488980); note: series mostly up to about 58 µM; 0% is about no effect
Method in brief: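 Readout is cAMP by HTRF competition between cellular cAMP and cAMP-d2 for a cryptate-labelled antibody. Antagonism was assessed in TSHR-transfected HEK293 cells stimulated with 4 nM TSH (EC80, final) in the presence of RO 20-1724.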

[19] = biological target: ATP-dependent 6-phosphofructokinase (Trypanosoma brucei brucei) (UniProt O15648); test: qHTS Assay to Find Inhibitors of T. brucei phosphofructokinase: hit validation (AID 492961);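 note: luminescence reports ADP formed as PFK phosphorylates fructose-6-phosphate with ATP; series mostly up to about 51 µM; % is set by controls: 0 for no effect and ±100 for the full control effect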
Method in brief: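 Measures ADP output of PFK (1.25 nM) at 0.1 mM ATP, 0.5 mM F6P, pH 8.0 TEA buffer with 5 mM MgCl2. No-enzyme wells define full inhibition; uninhibited enzyme wells define zero.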

[20] = biological target: Galactokinase (Homo sapiens) (UniProt P51570); test: qHTS Validation Assay for Inhibitors of Human Galactokinase (GALK) (AID 493189); note: 0% is about no effect
Galactokinase (Homo sapiens), sequence (P51570 whole entry, looked up): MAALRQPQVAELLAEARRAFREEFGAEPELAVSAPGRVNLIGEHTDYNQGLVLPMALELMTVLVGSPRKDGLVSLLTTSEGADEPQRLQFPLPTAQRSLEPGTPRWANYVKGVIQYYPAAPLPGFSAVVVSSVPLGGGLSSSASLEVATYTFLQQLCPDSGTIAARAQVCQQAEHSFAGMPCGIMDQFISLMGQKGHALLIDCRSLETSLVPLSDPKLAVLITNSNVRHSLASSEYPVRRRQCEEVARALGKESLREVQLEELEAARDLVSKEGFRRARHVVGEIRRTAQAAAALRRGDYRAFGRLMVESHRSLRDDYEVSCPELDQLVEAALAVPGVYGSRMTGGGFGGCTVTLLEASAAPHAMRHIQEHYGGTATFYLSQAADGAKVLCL
Method in brief: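 5 nM GALK / 100 uM galactose / 35 uM ATP, 20 mM HEPES pH8.0, 5 mM MgCl2, 60 mM NaCl, 1 mM DTT, 0.01% BSA (final). RT 1 h; Kinase-Glo Plus luminescence.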

CCN(CC)CCCC(C)Nc1ccnc2cc(Cl)ccc12 (configuration not stated)
inactive: Potency [1] | Potency [2] | Potency [3] | Potency [4] | outcome [5] | outcome [6] | Potency [7] | Potency [8] | Potency [9] | Potency [10] | Potency [11] | activation [12] 0.875% | Potency [13] | outcome [14] | outcome [15] | outcome [16] | outcome [17]
-17.9%: viability change [13]

CCCCNc1cc(C(=O)O)cc(S(N)(=O)=O)c1Oc1ccccc1
10.1%: viability change [13]
inactive: Potency [1] | Potency [2] | Potency [3] | Potency [4] | outcome [5] | outcome [6] | outcome [18] | Potency [7] | Potency [8] | Potency [9] | outcome [19] | Potency [10] | activation [12] 1.31% | Potency [13] | outcome [14] | outcome [20] | outcome [15] | outcome [16] | outcome [17]

Cc1ccccc1C(OCCN(C)C)c1ccccc1 (configuration not stated)
inactive: Potency [1] | Potency [2] | Potency [3] | Potency [4] | outcome [5] | outcome [6] | outcome [18] | Potency [7] | Potency [8] | Potency [9] | outcome [19] | Potency [10] | Potency [11] | activation [12] 0.625% | Potency [13] | outcome [14] | outcome [20] | outcome [15] | outcome [16] | outcome [17]
7.3%: viability change [13]

Nc1nc2ccc(OC(F)(F)F)cc2s1
inactive: Potency [1] | Potency [2] | Potency [3] | Potency [4] | outcome [5] | outcome [6] | outcome [18] | Potency [7] | Potency [8] | Potency [9] | Potency [13] | outcome [14] | outcome [20] | outcome [15] | outcome [16] | outcome [17]
-4.99%: viability change [13]

CC(C)C[C@H](NC(=O)[C@@H](O)[C@H](N)Cc1ccccc1)C(=O)O
inactive: Potency [1] | Potency [2] | Potency [3] | Potency [4] | outcome [5] | outcome [6] | outcome [18] | Potency [7] | Potency [8] | Potency [9] | outcome [19] | Potency [10] | Potency [11] | activation [12] 0.938% | outcome [20] | outcome [15] | outcome [16] | outcome [17]

c1ccc([C@H]2CN3CCSC3=N2)cc1
inactive: Potency [1] | Potency [2] | Potency [3] | Potency [4] | outcome [5] | outcome [6] | outcome [18] | Potency [7] | Potency [8] | Potency [9] | Potency [10] | Potency [11] | activation [12] 0.875% | Potency [13] | outcome [14] | outcome [20] | outcome [15] | outcome [16] | outcome [17]
-0.324%: viability change [13]

CCn1cc(C(=O)O)c(=O)c2cc(F)c(N3CCNC(C)C3)c(F)c21 (configuration not stated)
-3.76%: viability change [13]
inactive: Potency [1] | Potency [2] | Potency [3] | Potency [4] | outcome [5] | outcome [6] | outcome [18] | Potency [7] | Potency [8] | Potency [9] | Potency [10] | Potency [11] | Potency [13] | outcome [14] | outcome [20] | outcome [15] | outcome [17]

NC(=O)c1cnccn1
-0.821%: viability change [13]
inactive: Potency [1] | Potency [2] | Potency [3] | Potency [4] | outcome [5] | outcome [6] | Potency [7] | Potency [8] | Potency [9] | Potency [10] | activation [12] 0.688% | Potency [13] | outcome [14] | outcome [20] | outcome [15] | outcome [16] | outcome [17]

CC(C)(Sc1ccc(CCN(CCCCC2CCCCC2)C(=O)NC2CCCCC2)cc1)C(=O)O
inactive: Potency [1] | Potency [2] | outcome [5] | outcome [6] | outcome [18] | Potency [8] | Potency [10] | Potency [11] | activation [12] 1.5% | outcome [14] | outcome [20] | outcome [15] | outcome [17]
56.2 µM (active) and inactive: Potency [3]
active: Potency [4] 56.2 µM | Potency [7] 11.2 µM

CNC[C@H](O)c1cccc(O)c1
-8.68%: viability change [13]
inactive: Potency [1] | Potency [2] | Potency [3] | Potency [4] | outcome [5] | outcome [6] | outcome [18] | Potency [7] | Potency [8] | outcome [19] | Potency [10] | Potency [11] | Potency [13] | outcome [14] | outcome [20] | outcome [15] | outcome [16] | outcome [17]

Cc1[nH]c(=O)c(C#N)cc1-c1ccncc1
inactive: Potency [1] | Potency [2] | Potency [3] | Potency [4] | outcome [5] | outcome [6] | outcome [18] | Potency [7] | Potency [8] | Potency [9] | outcome [19] | Potency [10] | Potency [11] | activation [12] 0.562% | Potency [13] | outcome [14] | outcome [20] | outcome [15] | outcome [16] | outcome [17]
-4.04%: viability change [13]

Nc1ccc(S(=O)(=O)Nc2ccnn2-c2ccccc2)cc1
-5.45%: viability change [13]
inactive: Potency [1] | Potency [2] | Potency [3] | Potency [4] | outcome [5] | outcome [6] | outcome [18] | Potency [7] | Potency [8] | Potency [9] | outcome [19] | Potency [10] | Potency [11] | activation [12] 1.12% | Potency [13] | outcome [14] | outcome [20] | outcome [15] | outcome [16] | outcome [17]
